From PubChem BioAssay (Tox21)
Records with an inconclusive call do not appear. Unmarked numbers belong to inactive results. Calls of active or inactive are those of the source. Calls come from the whole dose curve.

Assay: p53 small molecule agonists, cell-based qHTS assay with human liver microsomes (AID 1963577); note: potency is the fitted concentration of half-maximal effect
Conditions: HCT-116 p53RE-bla with human liver microsomes, ratio, 16 h; series mostly up to 66 µM; activation: at the top concentration
Outline: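 Fluorescence of the beta-lactamase reporter in p53RE-bla cells, detected with LiveBLAzer substrate (2 h, room temperature, dark), served as the read-out after 16 h compound exposure at 37 C with human liver microsomes and NADPH, each 0.5 mg/mL final.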
% is set by controls: 0 for no effect and ±100 for the full control effect.

Structure (SMILES)	activation	Potency
COc1cc(C)nc(-n2nc(C)cc2OC)n1	-0.147% [at 30.3 µM]	–
O=P(c1ccccc1)(c1ccccc1)c1ccccc1	2.07%	–
Nc1cccc2c(N)cccc12	-5.56%	–
CNCC[C@H](Oc1cccc2ccccc12)c1cccs1	-2.16% [at 30.3 µM]	–
O=C(NCC(O)CO)c1c(I)c(C(=O)NCC(O)CO)c(I)c(N(CCO)C(=O)CO)c1I (stereo not drawn)	9.76% [at 30.3 µM]	–
CC[C@@H]([C@H](C)O)n1ncn(-c2ccc(N3CCN(c4ccc(OC[C@@H]5CO[C@@](Cn6cncn6)(c6ccc(F)cc6F)C5)cc4)CC3)cc2)c1=O	-11.2% [at 30.3 µM]	–
S=P(N1CC1)(N1CC1)N1CC1	–	34.1 µM (active)
Cc1c(C)n(Cc2ccccc2)c2ccc(C(=O)OCCN(C)C)cc12	0.452% [at 30.3 µM]	–
C=C(C)C(=O)OCC(O)COc1ccc(C(C)(C)c2ccc(OCC(O)COC(=O)C(=C)C)cc2)cc1 (stereo not drawn)	-9.34%	–
CC(C)(C)c1ccc(C(=O)CCCN2CCC(OC(c3ccccc3)c3ccccc3)CC2)cc1	-2.24% [at 30.3 µM]	–
CCCCOC(=O)c1ccccc1C(=O)OCC(CC)CCCC (stereo not drawn)	0.329%	–
CCOC(=O)CC(=O)C(=O)OCC	0.212%	–
CC(C)(C)c1csc(-c2cc3cc(OCc4ccccc4CC(=O)O)ccc3o2)n1	-3.36%	–

Assay: p53 small molecule agonists, cell-based qHTS assay with rat liver microsomes (AID 1963578)
Conditions: HCT-116 p53RE-bla, beta-lactamase ratio, 16 h; series mostly up to 66 µM; activation: at the top concentration
Outline: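 Cells carrying a p53 response element–beta-lactamase reporter were plated and rested 5 h, then dosed with compound in DMSO plus rat liver microsomes and NADPH, each at 0.5 mg/mL final. After 16 h at 37 C, LiveBLAzer substrate was added for 2 h.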

Structure (SMILES)	activation
COc1cc(C)nc(-n2nc(C)cc2OC)n1	0.15% [at 30.3 µM]
O=P(c1ccccc1)(c1ccccc1)c1ccccc1	0.435%
CNCC[C@H](Oc1cccc2ccccc12)c1cccs1	0.0866% [at 30.3 µM]
O=C(NCC(O)CO)c1c(I)c(C(=O)NCC(O)CO)c(I)c(N(CCO)C(=O)CO)c1I (stereo not drawn)	0.074% [at 30.3 µM]
CC[C@@H]([C@H](C)O)n1ncn(-c2ccc(N3CCN(c4ccc(OC[C@@H]5CO[C@@](Cn6cncn6)(c6ccc(F)cc6F)C5)cc4)CC3)cc2)c1=O	-1.12% [at 30.3 µM]
Cc1c(C)n(Cc2ccccc2)c2ccc(C(=O)OCCN(C)C)cc12	-5.47% [at 30.3 µM]
C=C(C)C(=O)OCC(O)COc1ccc(C(C)(C)c2ccc(OCC(O)COC(=O)C(=C)C)cc2)cc1 (stereo not drawn)	6.05%
CC(C)(C)c1ccc(C(=O)CCCN2CCC(OC(c3ccccc3)c3ccccc3)CC2)cc1	-1.21% [at 30.3 µM]
CCCCOC(=O)c1ccccc1C(=O)OCC(CC)CCCC (stereo not drawn)	3.54%
CCOC(=O)CC(=O)C(=O)OCC	0.557%
COc1cc([C@@H]2c3cc4c(cc3[C@@H](O[C@@H]3O[C@@H]5CO[C@@H](C)O[C@H]5[C@H](O)[C@H]3O)[C@H]3COC(=O)[C@H]23)OCO4)cc(OC)c1O	0.033%
COC(=O)[C@H]1[C@H]2C[C@@H]3c4[nH]c5cc(OC)ccc5c4CCN3C[C@H]2C[C@@H](OC(=O)/C=C/c2ccc(O)c(OC)c2)[C@@H]1OC	-2.29% [at 30.3 µM]
CC(C)(C)c1csc(-c2cc3cc(OCc4ccccc4CC(=O)O)ccc3o2)n1	0.553%

Assay: p53 small molecule agonists, cell-based qHTS assay with human liver microsomes: qHTS cell viability counter screen (AID 1963579); note: nearly all actives have a fitted effect of over 45% in size; note: potency is the fitted concentration of half-maximal effect
Conditions: p53RE-bla HCT-116 viability, ATP luminescence, 16 h, HLM; series mostly up to 66 µM; activity change, negative = cytotoxicity: at the top concentration
Outline: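 Cytotoxicity counter screen: p53RE-bla, 4,000 cells/well; 5 h settle, 37 C/5% CO2; cpd + HLM 0.5 mg/mL + NADPH 0.5 mg/mL (final); 16 h, 37 C; CellTiter-Glo, 30 min RT, luminescence.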

Structure (SMILES)	activity change, negative = cytotoxicity	Potency
C=C1C(=C/C=C2\CCC[C@]3(C)[C@@H]([C@H](C)/C=C/[C@@H](O)C4CC4)CC[C@@H]23)C[C@@H](O)C[C@@H]1O	0.736% [at 30.3 µM]	–
O=P(c1ccccc1)(c1ccccc1)c1ccccc1	5.56%	–
CNCC[C@H](Oc1cccc2ccccc12)c1cccs1	11.4% [at 30.3 µM]	–
CC1(C)CCC[C@]2(C)[C@H]3CCO[C@]3(C)CC[C@@H]12	-3.47%	–
O=C(NCC(O)CO)c1c(I)c(C(=O)NCC(O)CO)c(I)c(N(CCO)C(=O)CO)c1I (stereo not drawn)	1.34% [at 30.3 µM]	–
CC[C@@H]([C@H](C)O)n1ncn(-c2ccc(N3CCN(c4ccc(OC[C@@H]5CO[C@@](Cn6cncn6)(c6ccc(F)cc6F)C5)cc4)CC3)cc2)c1=O	6.77% [at 30.3 µM]	–
S=P(N1CC1)(N1CC1)N1CC1	-5.39%	–
Cc1c(C)n(Cc2ccccc2)c2ccc(C(=O)OCCN(C)C)cc12	19.3% [at 30.3 µM]	–
COc1cc(Cl)c(OC)cc1N	11%	–
CC(C)(C)c1ccc(C(=O)CCCN2CCC(OC(c3ccccc3)c3ccccc3)CC2)cc1	3.26% [at 30.3 µM]	–
O=[N+]([O-])c1cc([N+](=O)[O-])c2ccc(S(=O)(=O)O)cc2c1O	-2.14%	–
CCCCOC(=O)c1ccccc1C(=O)OCC(CC)CCCC (stereo not drawn)	7.12%	–
CN1CCC(N(Cc2cccs2)c2ccccc2)CC1	-3.7% [at 30.3 µM]	–
CCOC(=O)CC(=O)C(=O)OCC	-19.9%	–
COc1cc([C@@H]2c3cc4c(cc3[C@@H](O[C@@H]3O[C@@H]5CO[C@@H](C)O[C@H]5[C@H](O)[C@H]3O)[C@H]3COC(=O)[C@H]23)OCO4)cc(OC)c1O	12%	–
COCCOC	-13%	–
COC(=O)[C@H]1[C@H]2C[C@@H]3c4[nH]c5cc(OC)ccc5c4CCN3C[C@H]2C[C@@H](OC(=O)/C=C/c2ccc(O)c(OC)c2)[C@@H]1OC	-15.1% [at 30.3 µM]	–
CCN(CC)CCCC(C)Nc1c2ccc(Cl)cc2nc2ccc(OC)cc12 (stereo not drawn)	1.85% [at 30.3 µM]	–
CC(C)(C)c1csc(-c2cc3cc(OCc4ccccc4CC(=O)O)ccc3o2)n1	–	45.8 µM (active)
CN1CCN(CCCN2c3ccccc3Sc3ccc(S(=O)(=O)N(C)C)cc32)CC1	-0.238% [at 30.3 µM]	–

Assay: p53 small molecule agonists, cell-based qHTS assay with rat liver microsomes: qHTS cell viability counter screen (AID 1963580); note: nearly all actives have a fitted effect of over 45% in size; note: potency is the fitted concentration of half-maximal effect
Conditions: p53RE-bla HCT-116 + rat microsomes, ATP viability, 16 h; series mostly up to 66 µM; activity change, negative = cytotoxicity: at the top concentration
Outline: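 p53RE-bla HCT-116 cells (4,000/well) rested 5 h at 37 C, then given Tox21 compounds in DMSO with rat liver microsomes (0.5 mg/mL final) plus NADPH (0.5 mg/mL final) for 16 h at 37 C. Viability read by CellTiter-Glo luminescence after 30 min at room temperature.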

Structure (SMILES)	activity change, negative = cytotoxicity	Potency
COc1cc(C)nc(-n2nc(C)cc2OC)n1	1% [at 30.3 µM]	–
C=C1C(=C/C=C2\CCC[C@]3(C)[C@@H]([C@H](C)/C=C/[C@@H](O)C4CC4)CC[C@@H]23)C[C@@H](O)C[C@@H]1O	-13.5% [at 30.3 µM]	–
O=P(c1ccccc1)(c1ccccc1)c1ccccc1	1.24%	–
Nc1cccc2c(N)cccc12	-5.22%	–
CNCC[C@H](Oc1cccc2ccccc12)c1cccs1	0.848% [at 30.3 µM]	–
CC1(C)CCC[C@]2(C)[C@H]3CCO[C@]3(C)CC[C@@H]12	-3.94%	–
O=C(NCC(O)CO)c1c(I)c(C(=O)NCC(O)CO)c(I)c(N(CCO)C(=O)CO)c1I (stereo not drawn)	0.826% [at 30.3 µM]	–
CC[C@@H]([C@H](C)O)n1ncn(-c2ccc(N3CCN(c4ccc(OC[C@@H]5CO[C@@](Cn6cncn6)(c6ccc(F)cc6F)C5)cc4)CC3)cc2)c1=O	-0.961% [at 30.3 µM]	–
S=P(N1CC1)(N1CC1)N1CC1	25.9%	–
Cc1c(C)n(Cc2ccccc2)c2ccc(C(=O)OCCN(C)C)cc12	-12.7% [at 30.3 µM]	–
C=C(C)C(=O)OCC(O)COc1ccc(C(C)(C)c2ccc(OCC(O)COC(=O)C(=C)C)cc2)cc1 (stereo not drawn)	-3.36%	–
COc1cc(Cl)c(OC)cc1N	-14.3%	–
CC(C)(C)c1ccc(C(=O)CCCN2CCC(OC(c3ccccc3)c3ccccc3)CC2)cc1	-0.637% [at 30.3 µM]	–
O=C1c2c(O)ccc(O)c2C(=O)c2c(NCCNCCO)ccc(NCCNCCO)c21	–	19.9 µM (active)
O=[N+]([O-])c1cc([N+](=O)[O-])c2ccc(S(=O)(=O)O)cc2c1O	-2.21%	–
CCCCOC(=O)c1ccccc1C(=O)OCC(CC)CCCC (stereo not drawn)	2.15%	–
CCOC(=O)CC(=O)C(=O)OCC	-11.8%	–
COc1cc([C@@H]2c3cc4c(cc3[C@@H](O[C@@H]3O[C@@H]5CO[C@@H](C)O[C@H]5[C@H](O)[C@H]3O)[C@H]3COC(=O)[C@H]23)OCO4)cc(OC)c1O	-22.4%	–
Cc1nc(-c2ccccn2)ncc1C(=O)Nn1cc(C)c2cc(F)ccc21	-9.03%	–
COCCOC	3.6%	–
COC(=O)[C@H]1[C@H]2C[C@@H]3c4[nH]c5cc(OC)ccc5c4CCN3C[C@H]2C[C@@H](OC(=O)/C=C/c2ccc(O)c(OC)c2)[C@@H]1OC	-0.135% [at 30.3 µM]	–
CN1CCN(CCCN2c3ccccc3Sc3ccc(S(=O)(=O)N(C)C)cc32)CC1	-7.2% [at 30.3 µM]	–
